The list is not random: actives were taken first. Their share in the collection is about 2.8%.
ATXN viability = Viability Counterscreen for Primary qHTS for Inhibitors of ATXN expression. Potency, µM (highest dose often 56.7 µM), actives largely listed as cytotoxic. S2 cells (HEK-293 line with an ATXN2-luciferase reporter) viability, CellTiter-Fluor protease fluorescence, 24 h. actives 0.49% (n = 400,000); further: nearly all actives have a fitted effect of over 40% in size
ATXN2 expr inh = Primary qHTS for Inhibitors of ATXN expression; AID 1745845, 2022; HEK-293 ATXN2-luciferase reporter, luminescence, 24 h; Potency, µM (series often up to 57 µM), inactives show at the top dose activity change, negative = inhibition, hits mostly inhibitors; actives 0.72% (n = 360,000); further: on the % scale 0 is the no-effect control and ±100 the full control effect; nearly all actives have a fitted effect of over 55% in size
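ATXN2-luciferase reporter cells (luciferase flanked by upstream and downstream ATXN2 gene portions) were treated 24 h at 37 °C with compounds at up to 57 uM. SteadyGlo luminescence gave expression; GF-AFC fluorescence gave viability.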
TGFb inhibitor = qHTS for Inhibitors of TGF-b; HepG2 CAGA-GFP TGF-b/SMAD3 reporter, GFP fluorescence, 18 h; TGF-beta stimulated, 500 pg/mL final; Potency, µM (doses to about 46.1 µM), inactives show top-dose activity, negative = inhibition, hits mostly inhibitors; actives 1.2% (n = 410,000); AID 588855, 2011; further: on the % scale 0 is the no-effect control and ±100 the full control effect; nearly all actives have a fitted effect of over 65% in size
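HEPG2 CAGA-GFP, 1000 cells/well; 2 h settle, 37 C; cpd via pin tool; TGF-b 500 pg/mL final; 18 h, 37 C; GFP imaging ex488/em500-530; %Activity normalised to -TGF-b and +DMSO controls; CRC fit, curve class.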
HepG2 tox = qHTS for Inhibitors of TGF-b: Cytotox Counterscreen; HepG2 CAGA-GFP viability, ATP luminescence, 18 h; actives 0.76% (n = 410,000); AID 588856, 2011; Potency, µM (highest dose often 46.1 µM), for the others: at the highest dose activity change, negative = cytotoxicity, most hits filed as cytotoxic
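CellTiter-Glo luminescence gave cytotoxicity after 18 hours at 37 degrees C. The cells were HepG2 CAGA-GFP in 1% FBS DMEM, stimulated with 500 pg/mL TGF-beta after compound addition. %Activity was normalised to no-cell wells (complete cell-killing) and DMSO (no toxicity), and curves were fitted and classified.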
HttQ103 aggreg = qHTS Multiplex Assay to Identify Dual Action Probes in a Cell Model of Huntington: Aggregate Formation (GFP); actives 1.1% (n = 220,000); PC12 HttQ103-GFP aggregates, Acumen cytometry, 40 h; Potency, µM (top dose mostly 46.1 µM), inactives show at the top dose activity change, negative = inhibition, most hits filed as inhibitors; further: on the % scale 0 is the no-effect control and ±100 the full control effect; nearly all actives have a fitted effect of over 60% in size
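Huntingtin Q103 exon 1–GFP aggregates in induced PC12 cells (100 nM tebufenozide) were quantified by cytometry from lysates, with compounds dosed in titration.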
HTT ATP protect = qHTS Multiplex Assay to Identify Dual Action Probes in a Cell Model of Huntington: Cytoprotection (ATP). PC12 HTT-Q103 induced, cytoprotection, ATP luminescence, 40 h. Potency, µM (series often up to 56.4 µM), inactives show cytoprotection (ATP increase), most hits filed as activators. actives 0.14% (n = 230,000). AID 1471, 2008; further: % of control where 0% means no effect; nearly all actives have a fitted effect of over 45% in size
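ATP quantification (ATPlite) reports survival of PC12 cells in which tebufenozide, 100 nM final, switches on Htt exon 1 with 103 glutamines linked to GFP; compounds are titrated.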
Active calls of the source: *; i = inactive; ? = inconclusive; · = not tested or not shown; ! = not active in a repeat; [ ] = another dose, or the depositor's remark. The call rests on the fitted dose curve; in most records, active means well fitted curve in the direction sought with a large enough effect; inconclusive means small, poorly fitted or top-dose-only effect, or another doubt; inactive means no such curve, though single readings can be large; an effect the other way counts as inactive or inconclusive. Potency means the concentration at half of the fitted maximal effect.

SMILES | ATXN viability | ATXN2 expr inh | TGFb inhibitor | HepG2 tox | HttQ103 aggreg | HTT ATP protect
Cc1ccc(NC(=O)c2ccc([N+](=O)[O-])o2)c(C)c1 | i | -7% | 13µM* | -80% | · | ·
Cc1csc(=Nc2c(C)n(C)n(-c3ccccc3)c2=O)n1Cc1ccccc1 | i | -1% | -9% | -4% | 6%[9.22 µM] | -11%
CC[C@@H]1[C@H]2CCCCN3[C@@H]2[C@@H](C[C@H]3[C@@H]2C[C@H](C)C(=O)O2)[C@@H]2[C@H]1OC(=O)[C@H]2C | · | · | · | · | · | -12%
O=C(O)COc1ccc(/C=C2\SC(=Nc3ccccc3)N(c3ccccc3)C2=O)cc1 | i | · | 22% | -9% | -20% | -18%
COc1cc(C=C2CN(C)C(=O)C2=O)ccc1O | 28µM* | · | -3% | -30% | · | ·
COc1c(C2=CC(=O)N(C)C2=O)c2c(n1C)C(=O)c1ccccc1C2=O | · | · | · | · | · | 14µM*
CCCCC[C@H](O)/C=C/C=C\C/C=C\C/C=C\CCCC(=O)O | · | · | · | · | · | -36%
O=C(O)c1cc2cccc([N+](=O)[O-])c2[nH]1 | · | · | -15% | -3% | · | ·
COc1ccc(-c2nc(SCC(=O)NC3CCCC3)c(-c3ccc(F)cc3)[nH]2)cc1 | · | · | 11µM* | -35% | · | ·
CC(C)c1ccc(NC(=O)C2CCN(S(=O)(=O)c3ccc(Br)s3)CC2)cc1 | i | -9% | -9% | -18% | · | ·
Cc1ncc2c(c1CNS(=O)(=O)N(C)C)CCN(C(=O)/C=C/c1ccccc1)C2 | i | · | · | · | · | ·
Cc1ccc(Nc2nc3nonc3[nH]c2=O)cc1Cl | i | ? | ? | -28% | 22µM* | -122%
COc1ccc(C2c3c(ncn(Cc4ccco4)c3=N)Oc3ccc4ccccc4c32)cc1 (stereo not drawn) | ? | -35% | -5% | 3% | -8% | 15%[10 µM]
O=C(CSc1nnc(CNc2ccc(F)cc2)n1Cc1ccccc1)NCc1ccco1 | i | 8% | -13% | -1% | -25% | -18%[10 µM]
CC1CC=CC2C1C(=O)N(Cc1ccccc1)C2c1cccc([N+](=O)[O-])c1 (stereo not drawn) | · | · | ? | -2% | · | ·
CC(C)OP(=O)(OC(C)C)C(Nc1ccc([N+](=O)[O-])cc1)c1cccc([N+](=O)[O-])c1 (stereo not drawn) | i | -13% | -29% | -40% | 4%[9.22 µM] | -4%[10 µM]
COc1ccc(/C=N/Nc2ncc(Br)cn2)c(OC)c1 | i | · | -18% | 4% | ? | 3.5µM*
CC(C)Oc1ccc(C(=O)Nc2nnc(SCC(=O)N3CCOCC3)s2)cc1 | i | 10µM* | 7% | 11% | -12% | -96%[10 µM]
CCN(Cc1ccccc1)S(=O)(=O)c1cc(C(=O)Nc2cc(Cl)cc(Cl)c2)ccc1F | · | · | 5µM* | -37% | · | ·
O=C1C(Cl)=C(NC(=O)c2ccccc2)C(=O)C(Cl)=C1NC(=O)c1ccccc1 | ? | ? | 11µM* | -31% | · | ·
O=C(C=Cc1ccccc1O)c1ccccc1O | ? | -24% | ? | 22µM* | · | ·
CCCCCCCCCCCCC/C=C/[C@@H](O)C(CO)NC(C)=O (stereo partly drawn) | · | · | · | · | · | -29%
CN[C@@H](C)C(=O)N[C@H]1CCCC[C@H]2CC[C@@H](C(=O)N[C@@H](c3ccccc3)c3cn(CCCCc4ccc(CCCCn5cc([C@@H](NC(=O)[C@@H]6CC[C@@H]7CCCC[C@H](NC(=O)[C@H](C)NC)C(=O)N76)c6ccccc6)nn5)cc4)nn3)N2C1=O | · | -3% | · | · | · | ·
CCOC(=O)c1c(C)[nH]c(C(=O)OCC(=O)Nc2sccc2C(N)=O)c1C | 13µM* | ? | -13% | -39% | · | ·
CCCOc1nc2c(c(=O)n(C)c(=O)n2C)n1C | i | 2% | 10% | 2% | -3%[9.22 µM] | -5%[10 µM]
SMILES | ATXN viability | ATXN2 expr inh | TGFb inhibitor | HepG2 tox | HttQ103 aggreg | HTT ATP protect
O=C(NCc1cccnc1)c1ccc(COc2ccc3c(c2)CCC3)o1 | ? | ? | ? | -49% | 8.9µM* | 6%[10 µM]
Cc1ccc(CC(=O)N2CCC(c3nc4c(nnn4Cc4ccccc4)c(=O)[nH]3)CC2)cc1 | i | 1% | ? | -32% | ? | 16%[10 µM]
Cc1cnc(-n2ncc(C(=O)NCCc3ccncc3)c2-c2cccs2)nc1-c1ccc(F)cc1 | i | · | · | · | · | ·
NC(=O)C1CCN(C2=C(NS(=O)(=O)c3ccccc3)C(=O)c3ccccc3C2=O)CC1 | i | -11% | ? | -40% | -19%[9.22 µM] | -5%[10 µM]
CCCCOc1cccc(-c2cc(C(=O)NNC(=S)NCC)c3ccccc3n2)c1 | ? | -16% | ? | -42% | -15%[9.22 µM] | -25%
O=c1cc(-c2ccccc2Cl)oc2c(Br)ccc(O)c12 | i | 38% | -18% | 4% | 4% | -28%
FC(F)(F)c1cccc(CN2CCC(c3cc(-c4cccs4)n[nH]3)CC2)c1 | ? | ? | ? | 20µM* | 13% | -124%
Cc1ccc(-c2[nH]ncc2CNCc2ccccc2)cc1 | · | · | 1% | 9% | · | ·
COC(=O)C1=C[C@@H](C(=O)OC)C2C3=C(C(=O)[C@@]2(C)NC(=O)c2ccccc2)[C@H](C)n2c(=O)n(-c4ccccc4)c(=O)n2[C@@H]3C1 (stereo partly drawn) | · | · | -8% | -26% | · | ·
COc1ccc(Nc2ccccc2N)cc1 | i | 63% | ? | 24% | 13µM* | -40%
COc1ccc(CN2C[C@H]3CON(C)[C@H]3C[C@H]2c2ccc(-c3ccccc3)cc2)cc1 | i | -13% | 11µM* | -25% | · | ·
O=C(CCc1ccccc1)NNC(=O)c1ccccn1 | ? | ? | -24% | -31% | 13µM* | -80%
CCCCCCCCNS(=O)(=O)CCNCc1ccccc1OC | ? | -36% | ? | 13µM* | · | ·
Cc1noc2ncnc(Sc3ccc(Cl)cc3)c12 | ? | -20% | ? | 14µM* | ? | -108%
Nc1cc(N)cc(N)c1 | · | · | -6% | 21% | · | ·
O=C(N/N=C/c1ccc2c(c1)OCO2)c1cccs1 | i | 34% | -1% | -27% | -2% | ·
CCOc1ccc(CCN2CN(CC)CNC2=S)cc1OCC | i | -23% | -20% | 8.9µM* | -6% | -12%
COc1ccc2sc(C)[n+](C)c2c1 | ? | 7% | 4% | -2% | -21% | 11µM*
CCN(CCNC(=O)C1CCN(Cc2nc(-c3ccc(Cl)cc3)oc2C)CC1)c1ccccc1 | ? | ? | ? | -104% | ? | -74%[0.074 µM]
Cc1cccc(NC(=O)c2ccc([N+](=O)[O-])s2)c1C | ? | -39% | 11µM* | 14µM* | 1% | 1%[10 µM]
C[C@H](NCc1ccc(OCc2cccc(F)c2)cc1)C(N)=O | · | 19µM* | · | · | · | ·
COc1cc(-c2ccc(-[n+]3nc(-c4ccccc4)nn3-c3ccc([N+](=O)[O-])cc3)c(OC)c2)ccc1-[n+]1nc(-c2ccccc2)nn1-c1ccc([N+](=O)[O-])cc1 | · | · | · | · | -12% | -64%
C[N+]1(C)[C@@H]2CC(OC(=O)C(O)(c3cccs3)c3cccs3)C[C@H]1[C@@H]1O[C@@H]12 (stereo partly drawn) | · | · | · | · | 6% | 22%

Screens deposited in PubChem BioAssay by National Center for Advancing Translational Sciences (NCATS).
